In the supplement of paper PMC13094657:
± gives the standard deviation of the averaged measurements.

The compounds below were run on MDA-MB-231 (assay: cell viability relative to vehicle unstimulated control (fraction); higher = more viable cells). Settings: pre-treatment time: 18 h then 24 h IFNg/TNF.
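Also: viability of the cells left after supernatant collection, read with Deep Blue dye added for 4 h, as absorbance at 570 nm minus 600 nm.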

| Structure (SMILES) | cell viability |
| --- | --- |
| CC(C)C1=CC(=O)C(C)(C2C(O)CC3(C)C4CC=C5C(CCC(OC6OC(CO)C(O)C(O)C6OC6OC(C)C(O)C(O)C6O)C5(C)C)C4(C)C(=O)CC23C)O1 (stereo not given) [Picfeltarraenin IB] (compound dose: 10 uM) | 1.02 ± 0.067 |
| COc1ccc2cc3[n+](cc2c1OC)CCc1cc2c(cc1-3)OCO2 [Berberine] (compound dose: 10 uM) | 0.8829 ± 0.0012 |
| CC(=O)O[C@@H]1C[C@H](O)[C@@]23CO[C@@H](O)[C@]1(C)[C@@H]2C[C@@H](O)[C@]1(C)[C@@H]3C(=O)[C@H](OC(C)=O)[C@@]2(C)[C@H](c3ccoc3)C[C@H]3O[C@]321 [Toosendanin] (compound dose: 10 uM) | 0.858 ± 0.056 |
| O=C1C[C@@H](O[C@@H]2O[C@H](CO)[C@@H](O)[C@H](O)[C@H]2O)CO1 [Kinsenoside] (compound dose: 10 uM) | 0.971 ± 0.18 |
| COc1ccc2c(c1O)C(Cc1ccc(O)cc1)[N+](C)(C)CC2 (stereo not given) [Oblongine] (compound dose: 10 uM) | 0.969 ± 0.037 |
| C[C@H](CC(=O)C[C@@H](C)[C@H]1C[C@H](O)[C@@]2(C)C3=C(C(=O)C[C@]12C)[C@@]1(C)CCC(=O)C(C)(C)[C@@H]1C[C@@H]3O)C(=O)O [Ganoderic acid A] (compound dose: 10 uM) | 0.889 ± 0.073 |
| COC(=O)[C@@]1(C)CC[C@]2(C(=O)O)CC[C@]3(C)C(=CC[C@@H]4[C@@]5(C)C[C@H](O)[C@H](O)[C@@](C)(CO)[C@@H]5CC[C@]43C)[C@@H]2C1 [Phytolaccagenin] (compound dose: 10 uM) | 0.924 ± 0.049 |
| CC12CCC(C1)C(C)(C)C2=O (single isomer, unassigned; (-)) [(-)-Fenchone] (compound dose: 10 uM) | 1.121 ± 0.0077 |
| CC(C)=CCC[C@](C)(O[C@@H]1O[C@H](CO)[C@@H](O)[C@H](O)[C@H]1O)[C@H]1CC[C@]2(C)[C@@H]1[C@H](O)C[C@@H]1[C@@]3(C)CC[C@H](O)C(C)(C)[C@@H]3[C@@H](O[C@@H]3O[C@H](CO)[C@@H](O)[C@H](O)[C@H]3O[C@@H]3OC[C@@H](O)[C@H](O)[C@H]3O)C[C@]12C [Notoginsenoside R1] (compound dose: 10 uM) | 0.909 ± 0.066 |
| O=C(O)c1cncc(C(=O)O)c1 [3-5-pyridinedicarboxylic acid] (compound dose: 10 uM) | 1.04 ± 0.044 |
| COc1cc2c(cc1O)C(Cc1ccc(O)cc1)[N+](C)(C)CC2 (stereo not given) [Magnocurarine] (compound dose: 10 uM) | 1.02 ± 0.014 |
| COC(=O)C1=CO[C@@H](O[C@@H]2O[C@H](CO)[C@@H](O)[C@H](O)[C@H]2O)[C@@H]2[C@@H](C)CC(=O)[C@]12O [Hastatoside] (compound dose: 10 uM) | 0.981 ± 0.017 |
| CC(=O)O[C@@H]1C[C@@]23C[C@@]24CC[C@H](O[C@@H]2OC[C@H](O)[C@H](O)[C@H]2O)C(C)(C)[C@@H]4CC[C@H]3[C@]2(C)[C@@H](O)[C@]34O[C@H](C[C@@H](C)[C@@H]3[C@@]12C)[C@@H](C(C)(C)O)O4 [Cimiracemoside D] (compound dose: 10 uM) | 1.02 ± 0.086 |
| CC1=CCC(O)(C(C)C)CC1 (stereo not given) [Terpineol] (compound dose: 10 uM) | 0.969 ± 0.087 |
| CC(C)=CC/C=C(\C)[C@H]1CC[C@]2(C)[C@@H]1[C@H](O)C[C@@H]1[C@@]3(C)CC[C@H](O[C@@H]4O[C@H](CO)[C@@H](O)[C@H](O)[C@H]4O[C@@H]4O[C@H](CO)[C@@H](O)[C@H](O)[C@H]4O)C(C)(C)[C@@H]3CC[C@]12C [Ginsenoside Rg5] (compound dose: 10 uM) | 0.906 ± 0.032 |
| C[C@@H]1O[C@@H](O[C@H]2[C@H](O[C@H]3CC[C@@]4(C)[C@@H](CC[C@]5(C)[C@@H]4CC=C4[C@@H]6CC(C)(C)CC[C@]6(C(=O)O[C@@H]6O[C@H](CO[C@@H]7O[C@H](CO)[C@@H](O)[C@H](O)[C@H]7O)[C@@H](O)[C@H](O)[C@H]6O)CC[C@]45C)[C@]3(C)CO)OC[C@H](O)[C@@H]2O)[C@H](O)[C@H](O[C@@H]2O[C@H](CO)[C@@H](O[C@@H]3O[C@H](CO)[C@@H](O)[C@H](O)[C@H]3O)[C@H](O)[C@H]2O)[C@H]1O [Macranthoidin B] (compound dose: 10 uM) | 0.9895 ± 0.0011 |
| C[C@@H]1C(=O)O[C@H]2C[C@@]34O[C@@H]5OC(=O)[C@H](O)[C@@]56[C@H](C(C)(C)C)[C@H](O)C(OC3=O)[C@]64[C@]21O (stereo not given in full) [Ginkgolide J] (compound dose: 10 uM) | 0.962 ± 0.014 |
| C/C=C(/C)C(=O)O[C@H]1[C@H](O)[C@]2(COC(C)=O)[C@H](O)C[C@]3(C)C(=CC[C@@H]4[C@@]5(C)CC[C@H](O[C@@H]6O[C@H](C(=O)O)[C@@H](O[C@@H]7O[C@H](CO)[C@@H](O)[C@H](O)[C@H]7O)[C@H](O)[C@H]6O[C@@H]6O[C@H](CO)[C@@H](O)[C@H](O)[C@H]6O)[C@](C)(CO)[C@@H]5CC[C@]43C)[C@@H]2CC1(C)C [Isoescin IB] (compound dose: 10 uM) | 1.08 ± 0.074 |

| Structure (SMILES) | cell viability |
| --- | --- |
| C[C@@H]1O[C@@H](OC[C@H]2O[C@@H](Oc3c(-c4ccc(O)cc4)oc4cc(O)cc(O)c4c3=O)[C@H](O)[C@@H](O)[C@@H]2O)[C@H](O)[C@H](O)[C@H]1O [Kaempferol 3-rutinoside] (compound dose: 10 uM) | 1.1 ± 0.14 |
| CC(C)C1=C[C@H]2[C@@H](CC[C@]2(C)O)[C@](C)(O)CC1 [Alismoxide] (compound dose: 10 uM) | 1.01 ± 0.018 |
| CC(=O)O[C@@H]1C[C@@]23C[C@@]24CC[C@H](O[C@@H]2OC[C@@H](O)[C@H](O)[C@H]2O)C(C)(C)[C@@H]4CC[C@H]3[C@]2(C)C[C@@H]3O[C@]4(C[C@@H](C)[C@@H]3[C@@]12C)OC[C@@]1(C)O[C@@H]41 [26-Deoxyactein] (compound dose: 10 uM) | 0.9809 ± 0.0077 |
| C[C@H](CC[C@@H](O[C@@H]1O[C@H](CO)[C@@H](O)[C@H](O)[C@H]1O)C(C)(C)O)[C@H]1CC[C@@]2(C)[C@@H]3CC=C4[C@@H](CC[C@H](O[C@@H]5O[C@H](CO)[C@@H](O)[C@H](O)[C@H]5O)C4(C)C)[C@]3(C)[C@H](O)C[C@]12C [Mogroside IIe] (compound dose: 10 uM) | 0.984 ± 0.089 |
| CC(C)=CCC[C@@](C)(O)[C@H]1CC[C@]2(C)[C@@H]1[C@H](O)C[C@@H]1[C@@]3(C)C[C@@H](O)[C@H](O[C@@H]4O[C@H](CO)[C@@H](O)[C@H](O)[C@H]4O[C@@H]4O[C@H](CO)[C@@H](O)[C@H](O)[C@H]4O)C(C)(C)[C@@H]3CC[C@]12C [Gypenoside LI] (compound dose: 10 uM) | 0.936 ± 0.084 |
| CCOC(=O)/C=C/c1ccccc1 [Ethyl cinnamate] (compound dose: 10 uM) | 0.988 ± 0.085 |
| O=c1c(O)c(-c2ccc(O)c(O)c2)oc2cc(O)cc(O)c12 [Quercetin] (compound dose: 10 uM) | 0.974 ± 0.095 |
| CC(CC(=O)C[C@@H](C)[C@H]1CC(=O)[C@@]2(C)C3=C(C(=O)[C@@H](O)[C@]12C)[C@@]1(C)CC[C@H](O)C(C)(C)[C@@H]1C[C@@H]3O)C(=O)O (stereo not given in full) [Ganoderic acid G] (compound dose: 10 uM) | 1.1 ± 0.058 |
| O=c1ccn2c(n1)O[C@H]1[C@H](O)[C@@H](CO)O[C@H]12 [2,2'-Anhydrouridine] (compound dose: 10 uM) | 0.906 ± 0.036 |
| CC(C)(O[C@@H]1O[C@H](CO)[C@@H](O)[C@H](O)[C@H]1O)[C@@H]1CC[C@](O)(CO)[C@H]2CC(=O)[C@@](C)(O)[C@@H]2C1 [Atractyloside A] (compound dose: 10 uM) | 0.986 ± 0.03 |
| CC1(C)CC[C@]2(C(=O)O)CC[C@]3(C)C(=CC[C@@H]4[C@@]5(C)CC[C@H](O[C@@H]6O[C@H](C(=O)O)[C@@H](O)[C@H](O)[C@H]6O)C(C)(C)[C@@H]5CC[C@]43C)[C@@H]2C1 [Calenduloside E] (compound dose: 10 uM) | 1.07 ± 0.054 |
| CC(C)=CCC/C(C)=C/CO [Geraniol] (compound dose: 10 uM) | 0.998 ± 0.042 |
| O=C(O)/C=C/c1ccccc1O [O-coumaric acid] (compound dose: 10 uM) | 0.976 ± 0.097 |
| CC(C)=CCC[C@](C)(O[C@@H]1O[C@H](CO[C@@H]2OC[C@@H](O)[C@H](O)[C@H]2O)[C@@H](O)[C@H](O)[C@H]1O)[C@H]1CC[C@]2(C)[C@@H]1[C@H](O)C[C@@H]1[C@@]3(C)CC[C@H](O[C@@H]4O[C@H](CO)[C@@H](O)[C@H](O)[C@H]4O[C@@H]4O[C@H](CO)[C@@H](O)[C@H](O)[C@H]4O)C(C)(C)[C@@H]3CC[C@]12C [Ginsenoside Rb3] (compound dose: 10 uM) | 1.01 ± 0.015 |
| CC1(C)CC[C@]2(C)CC[C@]3(C)C(=CC[C@@H]4[C@@]5(C)CC[C@@H](O)[C@](C)(C(=O)O)[C@@H]5CC[C@]43C)[C@@H]2C1 [alpha-Boswellic acid] (compound dose: 10 uM) | 0.953 ± 0.011 |
| C=C(C(=O)O)[C@@H]1CC[C@@H](C)[C@@H]2CCC(C)=C[C@@H]21 [Artemisinic acid] (compound dose: 10 uM) | 1.08 ± 0.11 |
| C=C1CC[C@@H]2[C@](C)(COC(=O)CCC(=O)O)[C@H](OC(=O)CCC(=O)O)CC[C@@]2(C)[C@@H]1/C=C/C1=CCOC1=O [Kalii Dehydrographolidi Succinas] (compound dose: 2 uM) | 1.08 ± 0.13 |
